From ChEMBL document CHEMBL1961873, “Compounds: GSK PKIS; Assays: Nanosyn kinase panel” (2012)

What was measured:
[1] = system: Proto-oncogene tyrosine-protein kinase receptor Ret (Homo sapiens), P07949 [Y791F]; settings: at 1 µM
[2] = target: Macrophage-stimulating protein receptor (Homo sapiens) (UniProt Q04912); settings: at 0.1 µM
[3] = target: Macrophage-stimulating protein receptor (Homo sapiens) (UniProt Q04912); settings: at 1 µM
[4] = target: Proto-oncogene tyrosine-protein kinase ROS (Homo sapiens) (UniProt P08922); settings: at 0.1 µM
[5] = target: Proto-oncogene tyrosine-protein kinase ROS (Homo sapiens) (UniProt P08922); settings: at 1 µM
[6] = target: Proto-oncogene tyrosine-protein kinase Src (Homo sapiens) (UniProt P12931); settings: at 0.1 µM
[7] = target: Proto-oncogene tyrosine-protein kinase Src (Homo sapiens) (UniProt P12931); settings: at 1 µM
[8] = target: Tyrosine-protein kinase Srms (Homo sapiens) (UniProt Q9H3Y6); settings: at 0.1 µM
[9] = target: Tyrosine-protein kinase Srms (Homo sapiens) (UniProt Q9H3Y6); settings: at 1 µM
[10] = target: Tyrosine-protein kinase SYK (Homo sapiens) (UniProt P43405); settings: at 0.1 µM
[11] = target: Tyrosine-protein kinase SYK (Homo sapiens) (UniProt P43405); settings: at 1 µM
[12] = target: T1, Tyrosine-protein kinase Tec (Homo sapiens) (UniProt P42680); settings: at 0.1 µM
T1 sequence (whole entry): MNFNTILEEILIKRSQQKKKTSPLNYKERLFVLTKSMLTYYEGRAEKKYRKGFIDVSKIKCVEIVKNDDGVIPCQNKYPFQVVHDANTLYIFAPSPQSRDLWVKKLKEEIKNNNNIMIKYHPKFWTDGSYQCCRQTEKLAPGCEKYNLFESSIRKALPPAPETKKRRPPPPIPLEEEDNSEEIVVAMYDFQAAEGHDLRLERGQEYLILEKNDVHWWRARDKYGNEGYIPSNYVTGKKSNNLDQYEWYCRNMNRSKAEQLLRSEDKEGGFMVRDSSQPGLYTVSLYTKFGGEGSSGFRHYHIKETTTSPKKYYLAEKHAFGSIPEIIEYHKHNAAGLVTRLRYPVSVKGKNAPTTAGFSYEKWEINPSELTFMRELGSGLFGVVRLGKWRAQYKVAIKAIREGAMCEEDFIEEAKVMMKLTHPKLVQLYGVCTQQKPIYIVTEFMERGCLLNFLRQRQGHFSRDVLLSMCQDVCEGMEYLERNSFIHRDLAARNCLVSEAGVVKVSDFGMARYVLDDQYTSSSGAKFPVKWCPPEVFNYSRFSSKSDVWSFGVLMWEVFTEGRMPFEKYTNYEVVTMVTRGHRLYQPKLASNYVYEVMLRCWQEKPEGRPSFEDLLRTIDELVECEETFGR

[13] = target: T1, Tyrosine-protein kinase Tec (Homo sapiens); settings: at 1 µM
[14] = target: Angiopoietin-1 receptor (Homo sapiens) (UniProt Q02763); settings: at 0.1 µM
[15] = target: Angiopoietin-1 receptor (Homo sapiens) (UniProt Q02763); settings: at 1 µM
[16] = target: T2, Non-receptor tyrosine-protein kinase TNK1 (Homo sapiens) (UniProt Q13470); settings: at 0.1 µM
T2 sequence (whole entry): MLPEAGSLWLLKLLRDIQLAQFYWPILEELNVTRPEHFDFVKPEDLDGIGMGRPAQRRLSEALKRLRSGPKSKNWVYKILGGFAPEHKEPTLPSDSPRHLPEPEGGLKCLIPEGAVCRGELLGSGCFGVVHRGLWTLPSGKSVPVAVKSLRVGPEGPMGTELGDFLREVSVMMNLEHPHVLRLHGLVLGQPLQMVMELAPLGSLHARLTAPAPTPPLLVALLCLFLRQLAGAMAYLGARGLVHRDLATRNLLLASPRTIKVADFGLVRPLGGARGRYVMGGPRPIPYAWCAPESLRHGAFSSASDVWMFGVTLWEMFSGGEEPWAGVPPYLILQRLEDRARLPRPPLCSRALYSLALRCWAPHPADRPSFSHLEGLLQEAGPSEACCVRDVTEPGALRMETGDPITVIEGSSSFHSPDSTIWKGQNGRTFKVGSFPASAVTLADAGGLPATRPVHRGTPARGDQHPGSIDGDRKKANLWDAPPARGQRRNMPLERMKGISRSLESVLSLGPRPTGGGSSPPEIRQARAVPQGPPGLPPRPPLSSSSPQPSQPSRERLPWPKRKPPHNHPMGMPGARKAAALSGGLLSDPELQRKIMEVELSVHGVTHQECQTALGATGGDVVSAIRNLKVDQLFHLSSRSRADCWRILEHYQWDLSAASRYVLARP

[17] = target: T2, Non-receptor tyrosine-protein kinase TNK1 (Homo sapiens); settings: at 1 µM
[18] = target: Activated CDC42 kinase 1 (Homo sapiens) (UniProt Q07912); settings: at 0.1 µM
[19] = target: Activated CDC42 kinase 1 (Homo sapiens) (UniProt Q07912); settings: at 1 µM
[20] = target: High affinity nerve growth factor receptor (Homo sapiens) (UniProt P04629); settings: at 0.1 µM;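 further: each value is a mean of replicate percent inhibition readings against TRKA kinase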

Tyrosine-protein kinase Srms (Homo sapiens), sequence (Q9H3Y6 whole entry): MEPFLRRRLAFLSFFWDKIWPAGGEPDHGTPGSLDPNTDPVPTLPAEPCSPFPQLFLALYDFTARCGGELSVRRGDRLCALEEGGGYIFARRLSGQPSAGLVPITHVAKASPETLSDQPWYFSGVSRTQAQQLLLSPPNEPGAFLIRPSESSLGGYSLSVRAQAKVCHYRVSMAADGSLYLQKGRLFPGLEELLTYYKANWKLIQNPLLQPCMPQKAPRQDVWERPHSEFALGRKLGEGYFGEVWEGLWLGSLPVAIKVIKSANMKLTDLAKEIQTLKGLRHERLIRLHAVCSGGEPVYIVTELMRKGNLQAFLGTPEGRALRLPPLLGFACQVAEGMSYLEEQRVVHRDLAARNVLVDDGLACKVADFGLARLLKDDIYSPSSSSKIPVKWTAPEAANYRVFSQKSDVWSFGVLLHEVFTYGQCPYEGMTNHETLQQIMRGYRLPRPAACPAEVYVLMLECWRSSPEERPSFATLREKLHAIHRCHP
Proto-oncogene tyrosine-protein kinase Src (Homo sapiens), sequence (P12931 2-536 limits assumed): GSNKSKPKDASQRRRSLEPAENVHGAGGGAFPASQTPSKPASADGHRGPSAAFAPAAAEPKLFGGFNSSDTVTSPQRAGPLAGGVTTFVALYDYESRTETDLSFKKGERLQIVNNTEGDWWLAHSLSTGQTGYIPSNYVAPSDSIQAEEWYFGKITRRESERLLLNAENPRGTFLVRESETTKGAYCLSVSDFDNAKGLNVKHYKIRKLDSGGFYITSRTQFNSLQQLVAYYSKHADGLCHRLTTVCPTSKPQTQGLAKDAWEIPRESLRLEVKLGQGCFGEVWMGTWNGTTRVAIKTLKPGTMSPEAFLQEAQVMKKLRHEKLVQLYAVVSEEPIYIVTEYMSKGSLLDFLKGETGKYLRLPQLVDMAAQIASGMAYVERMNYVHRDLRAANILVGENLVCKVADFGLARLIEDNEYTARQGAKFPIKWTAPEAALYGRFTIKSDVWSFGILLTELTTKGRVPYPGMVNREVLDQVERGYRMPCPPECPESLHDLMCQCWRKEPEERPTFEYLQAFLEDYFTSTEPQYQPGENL
Activated CDC42 kinase 1 (Homo sapiens), sequence (Q07912 whole entry, looked up): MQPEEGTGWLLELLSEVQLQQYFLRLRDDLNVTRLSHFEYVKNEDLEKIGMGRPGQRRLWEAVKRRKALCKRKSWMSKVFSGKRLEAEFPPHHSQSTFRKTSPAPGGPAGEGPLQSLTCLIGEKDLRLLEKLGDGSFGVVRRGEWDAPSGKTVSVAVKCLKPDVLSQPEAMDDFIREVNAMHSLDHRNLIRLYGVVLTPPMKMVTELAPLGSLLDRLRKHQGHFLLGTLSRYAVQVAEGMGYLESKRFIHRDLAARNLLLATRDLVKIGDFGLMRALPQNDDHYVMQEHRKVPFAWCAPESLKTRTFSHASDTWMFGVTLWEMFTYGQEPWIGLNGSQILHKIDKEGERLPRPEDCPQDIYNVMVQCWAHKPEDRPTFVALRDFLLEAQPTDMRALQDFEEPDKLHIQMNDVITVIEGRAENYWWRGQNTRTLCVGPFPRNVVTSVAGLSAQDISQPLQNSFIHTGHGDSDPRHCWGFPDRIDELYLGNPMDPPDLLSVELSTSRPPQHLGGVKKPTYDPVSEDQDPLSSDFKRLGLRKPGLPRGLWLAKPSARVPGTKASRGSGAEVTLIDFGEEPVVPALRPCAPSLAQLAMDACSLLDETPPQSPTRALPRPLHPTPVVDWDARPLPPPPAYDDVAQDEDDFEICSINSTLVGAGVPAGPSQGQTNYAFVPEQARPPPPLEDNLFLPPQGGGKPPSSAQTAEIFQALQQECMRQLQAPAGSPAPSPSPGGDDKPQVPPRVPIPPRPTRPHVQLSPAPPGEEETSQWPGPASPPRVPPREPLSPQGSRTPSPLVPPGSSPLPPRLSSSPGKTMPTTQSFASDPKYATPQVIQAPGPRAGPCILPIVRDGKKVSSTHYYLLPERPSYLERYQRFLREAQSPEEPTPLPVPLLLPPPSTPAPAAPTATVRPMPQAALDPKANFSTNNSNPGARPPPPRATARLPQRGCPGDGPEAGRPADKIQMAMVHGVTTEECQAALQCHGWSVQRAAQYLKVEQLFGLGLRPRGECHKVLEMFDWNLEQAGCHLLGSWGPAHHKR
Macrophage-stimulating protein receptor (Homo sapiens), sequence (Q04912 25-304 limits assumed): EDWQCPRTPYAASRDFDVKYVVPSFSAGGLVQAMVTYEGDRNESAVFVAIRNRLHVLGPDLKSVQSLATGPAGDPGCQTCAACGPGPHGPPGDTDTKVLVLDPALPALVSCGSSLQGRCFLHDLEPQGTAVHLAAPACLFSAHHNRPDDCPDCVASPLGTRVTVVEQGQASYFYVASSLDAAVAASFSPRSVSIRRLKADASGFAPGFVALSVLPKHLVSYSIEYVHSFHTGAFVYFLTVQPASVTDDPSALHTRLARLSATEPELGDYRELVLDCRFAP
Macrophage-stimulating protein receptor (Homo sapiens), sequence (Q04912 310-1400 limits assumed): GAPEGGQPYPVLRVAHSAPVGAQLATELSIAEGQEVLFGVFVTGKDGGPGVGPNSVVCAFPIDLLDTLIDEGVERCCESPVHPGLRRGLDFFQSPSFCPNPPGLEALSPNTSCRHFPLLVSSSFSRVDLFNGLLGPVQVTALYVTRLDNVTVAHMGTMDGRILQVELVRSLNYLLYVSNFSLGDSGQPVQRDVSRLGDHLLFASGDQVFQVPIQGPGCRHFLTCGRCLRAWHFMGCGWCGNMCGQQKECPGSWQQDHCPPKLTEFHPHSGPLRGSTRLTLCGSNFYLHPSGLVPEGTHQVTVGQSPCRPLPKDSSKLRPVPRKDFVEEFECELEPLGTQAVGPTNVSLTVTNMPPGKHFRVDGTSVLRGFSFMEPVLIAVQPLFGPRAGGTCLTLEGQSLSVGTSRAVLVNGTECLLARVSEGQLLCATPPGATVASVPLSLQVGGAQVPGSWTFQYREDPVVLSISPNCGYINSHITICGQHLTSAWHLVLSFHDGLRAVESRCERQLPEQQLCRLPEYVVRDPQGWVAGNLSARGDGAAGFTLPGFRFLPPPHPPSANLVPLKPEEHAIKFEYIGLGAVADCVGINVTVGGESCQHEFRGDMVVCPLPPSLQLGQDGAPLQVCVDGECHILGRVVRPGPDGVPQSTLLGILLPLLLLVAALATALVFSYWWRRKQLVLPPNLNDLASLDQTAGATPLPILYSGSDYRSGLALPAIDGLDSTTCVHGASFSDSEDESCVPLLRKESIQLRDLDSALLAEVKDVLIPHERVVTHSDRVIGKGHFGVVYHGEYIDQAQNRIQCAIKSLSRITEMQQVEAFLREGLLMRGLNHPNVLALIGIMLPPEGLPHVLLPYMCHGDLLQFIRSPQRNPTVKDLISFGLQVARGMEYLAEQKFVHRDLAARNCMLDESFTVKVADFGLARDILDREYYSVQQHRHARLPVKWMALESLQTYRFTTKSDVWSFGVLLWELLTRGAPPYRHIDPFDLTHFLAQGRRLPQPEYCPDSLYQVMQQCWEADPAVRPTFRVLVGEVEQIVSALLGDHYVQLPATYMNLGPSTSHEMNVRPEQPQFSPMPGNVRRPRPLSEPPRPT
Proto-oncogene tyrosine-protein kinase receptor Ret (Homo sapiens), P07949 [Y791F], sequence (P07949 whole entry Y791F): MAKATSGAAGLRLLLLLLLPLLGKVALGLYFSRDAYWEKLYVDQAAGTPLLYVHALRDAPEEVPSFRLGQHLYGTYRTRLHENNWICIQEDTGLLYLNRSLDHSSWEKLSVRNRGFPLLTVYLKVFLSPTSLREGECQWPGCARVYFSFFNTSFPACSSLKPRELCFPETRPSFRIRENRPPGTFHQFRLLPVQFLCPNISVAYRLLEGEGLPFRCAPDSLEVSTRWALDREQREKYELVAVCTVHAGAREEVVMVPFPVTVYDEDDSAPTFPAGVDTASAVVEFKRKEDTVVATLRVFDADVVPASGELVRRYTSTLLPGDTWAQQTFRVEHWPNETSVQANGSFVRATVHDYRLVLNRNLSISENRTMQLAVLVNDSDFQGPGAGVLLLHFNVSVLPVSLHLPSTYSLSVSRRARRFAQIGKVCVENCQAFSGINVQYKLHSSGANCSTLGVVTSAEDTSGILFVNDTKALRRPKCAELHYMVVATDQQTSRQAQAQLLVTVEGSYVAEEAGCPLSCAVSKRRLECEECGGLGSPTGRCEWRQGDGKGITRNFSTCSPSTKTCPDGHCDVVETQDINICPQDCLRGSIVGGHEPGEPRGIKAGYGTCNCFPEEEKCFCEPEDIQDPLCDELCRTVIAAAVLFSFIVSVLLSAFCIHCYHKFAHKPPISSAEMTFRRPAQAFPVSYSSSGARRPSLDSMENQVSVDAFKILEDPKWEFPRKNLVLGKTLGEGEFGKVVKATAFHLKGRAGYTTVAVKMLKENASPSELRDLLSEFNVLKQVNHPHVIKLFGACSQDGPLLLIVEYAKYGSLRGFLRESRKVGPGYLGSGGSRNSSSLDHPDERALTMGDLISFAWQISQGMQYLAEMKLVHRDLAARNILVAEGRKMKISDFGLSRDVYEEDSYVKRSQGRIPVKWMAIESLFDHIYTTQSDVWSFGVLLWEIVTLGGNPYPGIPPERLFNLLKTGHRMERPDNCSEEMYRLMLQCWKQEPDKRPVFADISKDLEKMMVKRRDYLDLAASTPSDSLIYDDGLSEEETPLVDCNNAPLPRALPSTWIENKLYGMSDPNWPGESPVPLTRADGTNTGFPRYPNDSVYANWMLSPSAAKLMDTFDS

SMILES | inhibition [1] | inhibition [2] | inhibition [3] | inhibition [4] | inhibition [5] | inhibition [6] | inhibition [7] | inhibition [8] | inhibition [9] | inhibition [10] | inhibition [11] | inhibition [12] | inhibition [13] | inhibition [14] | inhibition [15] | inhibition [16] | inhibition [17] | inhibition [18] | inhibition [19] | inhibition [20]
COC(=O)Nc1nc2cc(Oc3ccc(NC(=O)Nc4cccc(C(=O)O)c4)cc3)ccc2[nH]1 | 26.3% | 0.89% | 5.64% | -2.86% | 3.11% | 1.83% | 7.71% | 0.44% | 0.74% | 5.41% | -0.23% | -2.22% | 0.87% | 1.97% | 7.16% | -0.91% | 17.4% | -0.08% | 0.6% | 1.98%
Cc1ccc(NC(=O)c2ccnc(N3CCCC3)c2)cc1-c1ccc(C(=O)NCC2CC2)cc1 | 11.4% | 8.6% | 6.95% | 6.76% | 12% | 4.44% | 9.16% | -3.02% | -4.02% | -0.79% | -1.46% | 0.49% | 3.83% | 1.03% | 5.42% | 2.43% | -2.64% | 1.07% | 1.27% | 1.92%
CNC(=O)c1cncc(/C=C/c2c(Cl)cccc2Cl)c1 | 14.9% | 6.34% | -0.69% | 11.1% | 11.8% | 14.3% | 47.2% | 1.5% | 8.71% | 1.45% | 1% | 5.68% | 23.4% | 5.91% | 3.57% | 8.81% | 38.8% | 0.26% | 11% | 2.22%
CCn1c(-c2nonc2N)nc2cnc(Oc3cccc(NC(=O)c4ccc(OCCN5CCOCC5)cc4)c3)cc21 | 7.86% | 3.1% | 5% | 8.56% | 11% | 3.92% | 7.72% | -0.56% | -0.69% | -4.21% | 1.88% | 3.35% | 5.81% | 3.75% | 6.59% | 0.95% | 5.9% | -0.31% | -0.19% | 4.32%
Nc1ncnc2occ(-c3ccc(NC(=O)Nc4cccc(C(F)(F)F)c4)cc3)c12 | 86.3% | 2.56% | 27.7% | 6% | 21.7% | 14.4% | 52.8% | -4.22% | -3.07% | -4.82% | – | 1.64% | 5.89% | 56.4% | 74.4% | 7.73% | 52.8% | 0.8% | 1.54% | 63.9%
CCn1c(-c2nonc2N)nc2c(N3CCCC3)nccc21 | 2.26% | 1.7% | 0.95% | 4.19% | 4.49% | -2.23% | -2.52% | 0.27% | 0.26% | -1.66% | 2.9% | -1.85% | -3.76% | 0.7% | 0.05% | -3.68% | -3.3% | -0.78% | -0.6% | 1.23%
O=C1Nc2ccc(C(=O)c3ccco3)cc2C1=Cc1cc(Cl)c(O)c(Cl)c1 | 54.8% | 14.5% | 18.8% | 6.01% | 11.2% | 3.8% | 15.5% | 21.3% | 59.7% | -6.13% | -0.93% | 3.56% | 9.55% | 2.1% | 3.01% | 38.9% | 85.3% | 1.92% | 6.27% | 4.97%
O=C(Nc1n[nH]c2nc(-c3ccco3)c(Br)cc12)C1CC1 | -2.51% | 1.47% | 4.05% | 3.63% | 3.03% | 12.5% | 14.2% | -2.24% | -0.3% | 0.12% | -0.45% | 4.92% | 9.1% | 7.26% | 13.7% | 2.22% | -0.4% | 0.93% | 0.24% | 3.1%
CCN1CCC(CC(=O)Nc2n[nH]c3nc(-c4cccs4)c(Br)cc23)CC1 | -0.99% | 0.5% | 6.29% | -0.25% | -0.04% | 15.4% | -4.33% | -1.72% | -0.34% | -1.06% | 0.14% | -2% | -2.77% | 9.68% | 11.1% | -7.55% | 4.72% | -0.98% | -0.2% | -0.5%
CC1=C(C(=O)Nc2ccc3[nH]ncc3c2)C(c2ccc(Cl)c(Cl)c2)CC(=O)N1 (centres undefined) | 25.4% | 3.91% | 15% | 2.14% | 8.67% | 17.4% | 24.9% | 1.99% | -3.08% | -3.45% | 1.43% | 2.26% | 6.35% | 2.31% | 4.81% | -0.39% | 9.22% | 0.3% | 1.41% | 2.44%
Cc1ccc(C(=O)NC2CCCCC2)cc1-c1ccc(C(=O)NCC2CC2)cc1 | 23% | -5.44% | 3.46% | 6.22% | 7.1% | 0.23% | 4.58% | 2.6% | 0.74% | -0.6% | 0.52% | 4.18% | 5.66% | 1.79% | 4.17% | 0.56% | -2.52% | 2.3% | 4.5% | 2.3%
CCn1c(-c2nonc2N)nc2c(C#CC(C)(C)O)nc(OC[C@@H](N)c3ccccc3)cc21 | 47.4% | 11.5% | 6.11% | 2.07% | 11.2% | 2.45% | 0.1% | 1.94% | 5.92% | -1.58% | 1.52% | 1.68% | 6.92% | 1.25% | 10.4% | -2.6% | 2.87% | 0.28% | 5.21% | -0.3%
CC1=C(C(=O)Nc2ccc3[nH]ncc3c2)C(c2ccc3ccccc3c2)CC(=O)N1 (centres undefined) | 60.5% | 34% | 67.5% | 7.1% | 14.5% | 13% | 64.9% | 1.12% | 1.41% | 2.43% | 2.59% | 2.81% | 9.73% | 3.02% | 8.68% | 3.25% | 22.4% | 2.91% | 20.3% | 3.43%
